Values without a mark were called inactive. Records with an inconclusive call do not appear. Entries that show only a call come without a potency. Activity calls are given as the source filed them. Unless noted, calls come from the whole dose curve; as a rule, active = well fitted curve in the direction sought with a large enough effect; inconclusive = small, poorly fitted or top-dose-only effect, or another doubt; inactive = no such curve, though single readings can be large; an effect the other way counts as inactive or inconclusive.
Assays:
[1] = Cell Viability - BJ (AID 421; calls by dose curve;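 note: potency is the fitted concentration of half-maximal effect; cells exposed to compound for 40 hours at 37 °C before readout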); conditions: BJ fibroblast viability, qHTS
Summary of the method: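 Luminescent ATP signal (CellTiter-Glo, 20 min at room temperature) served as the read-out of viable BJ cells after 40 hours of compound treatment. Responses were scaled between DMSO and 100 uM tamoxifen, and AC50 values were obtained by Hill modeling.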

[2] = Cell Viability - Jurkat (AID 426;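 active = dose-dependent loss of cell ATP signal giving a full or clear fitted curve, ranked by lower potency value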;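 note: potency is the fitted concentration of half-maximal effect; cells exposed to compound for 40 hours at 37 °C before ATP read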); conditions: qHTS
Summary of the method: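 Cytotoxicity taken as drop in cellular ATP (CellTiter-Glo luminescence, 20 min room temperature) after 40 hr, 37C treatment of 5000 Jurkat Clone E6-1 cells per well; concentration-response fitted with Hill equation for AC50.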

[3] = Cell Viability - HepG2 (AID 433; calls by dose curve;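 note: potency is the fitted concentration of half-maximal effect; potency for ATP loss meaning cytotoxicity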); conditions: qHTS
Summary of the method: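 Read-out is luciferase-based quantitation of cellular ATP as a measure of viable HepG2 cells after 40 h treatment at 37 °C. Signal decrease is scaled between DMSO-only and 100 uM tamoxifen controls, with AC50 fitted by the Hill equation.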

[4] = Cell Viability - MRC5 (AID 434; calls by dose curve;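 note: potency is the fitted concentration of half-maximal effect; cells exposed to compound for 40 hours at 37 °C; potency reflects cytotoxicity seen as loss of intracellular ATP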); conditions: MRC5 lung fibroblast viability, qHTS
Summary of the method: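 ATP luminescence read-out (CellTiter-Glo, 20 min RT) after 40 hr, 37 °C compound exposure of 1500 MRC5 cells/well. Data normalized to DMSO (basal) and 100 uM tamoxifen (100% inhibition); AC50 from standard Hill equation.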

[5] = Cell Viability - SK-N-SH (AID 435; calls by dose curve; note: potency is the fitted concentration of half-maximal effect); conditions: SK-N-SH neuroblastoma cell viability qHTS
Summary of the method: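 Luminescent ATP signal served as the viability read-out after 40 hours of compound treatment of human neuroblastoma SK-N-SH cells. Concentration-response data, scaled between DMSO and 100 uM tamoxifen, gave AC50 values by standard Hill modeling.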

[6] = Cell Viability - N2a (AID 540); conditions: N2a mouse neuroblastoma cell viability; activity change, negative = cytotoxicity: at 92.2 µM (top of the series); note: nearly all actives have a fitted effect of over 45% in size
Summary of the method: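 CellTiter-Glo ATP luminescence, read 20 min after reagent at room temperature, reported viability following 40 h compound treatment at 37 °C. N2a mouse neuroblastoma cells seeded 1500/well; Hill equation gave AC50.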

[7] = Cell Viability - NIH 3T3 (AID 541); conditions: NIH 3T3 cell viability, qHTS; activity change, negative = cytotoxicity: at 92.2 µM (top of the series); note: nearly all actives have a fitted effect of over 25% in size
Summary of the method: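 Intracellular ATP (CellTiter-Glo luminescence, 20 min at room temperature) measured after 40 hr compound exposure at 37 °C of 1000 NIH 3T3 mouse fibroblasts/well in complete medium; AC50 derived by Hill-equation modelling of qHTS concentration-response curves.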

[8] = Cell Viability - HUV-EC-C (AID 542); conditions: HUV-EC-C endothelial cell viability, qHTS; series mostly up to 92.2 µM; note: nearly all actives have a fitted effect of over 35% in size
Summary of the method: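 CellTiter-Glo luminescence measured ATP loss in HUV-EC-C cells (1000/well) after 40 hr compound exposure at 37 °C, in complete culture medium. Concentration-response data were Hill-fitted to give AC50.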

[9] = Cell Viability - SH-SY5Y (AID 544); conditions: SH-SY5Y neuroblastoma cell viability; viability change, negative = cytotoxic: at 92.2 µM (top of the series); note: nearly all actives have a fitted effect of over 55% in size
Summary of the method: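 Cytotoxicity measured via ATP-dependent luciferase luminescence (CellTiter-Glo) following 40 h, 37 °C exposure of 1500 SH-SY5Y cells per well. Concentration-response data were fitted with the standard Hill equation to give AC50.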

[10] = Cell Viability - Mesenchymal (AID 546); conditions: mesenchymal cells viability, qHTS; series mostly up to 91.7 µM;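 note: cells exposed to compound for 40 hours before reading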
Summary of the method: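 Human renal mesenchymal cells (glomerulus-derived), 1000 cells/well, 5 hr 37 °C pre-incubation; compound 40 hr, 37 °C; CellTiter-Glo, 20 min RT; luminescence; AC50 via Hill equation.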

[11] = Cellular Toxicity (caspase-3) HepG2 (AID 654); conditions: HepG2 caspase-3 activation, luminescence; series mostly up to 92.2 µM;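 note: cells exposed to compound for 16 hours before reading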
Summary of the method: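 Caspase 3/7 activation is measured as a luminescence increase (aminoluciferin substrate) after 16 h compound exposure of human hepatocarcinoma HepG2 cells. AC50 values are Hill fits, scaled between DMSO baseline and 100 uM tamoxifen stimulation.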

[12] = Cellular Toxicity (caspase-3) Jurkat (AID 655); conditions: Jurkat caspase-3 activation, luminescence; caspase-3 activation: at 92.2 µM (top of the series), DMSO = 0%, tamoxifen = 100%;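 note: cells exposed to compound for 16 h at 37 °C before reading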; note: potency is the fitted concentration of half-maximal effect
Summary of the method: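 5000 Jurkat cells/well; compound 16 hr, 37 °C; Caspase-Glo 3/7 added, 20 min RT; luminescence read. Norm: DMSO = 0%, tamoxifen 100 uM = 100%. AC50, Hill model.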

[13] = Cellular Toxicity (caspase-3) HUV-EC-C (AID 656); conditions: HUV-EC-C cells, caspase-3 activation (apoptosis), vehicle = 0, 100 µM tamoxifen = 100%; series mostly up to 92.2 µM
Summary of the method: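 qHTS; HUV-EC-C, 1000 cells/well; 5 hr settle, 16 hr cmpd, 37°C; Caspase-Glo 3/7, 20 min RT; luminescence. Norm: DMSO = 0%, tamoxifen 100 uM = 100%. Hill-fit AC50.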

[14] = Cellular Toxicity (caspase-3) SHSY5Y (AID 657); conditions: SH-SY5Y caspase-3 activation, DMSO zero, 10 µM staurosporine = 100%; series mostly up to 91.7 µM;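 note: cells exposed to compound for 16 hours at 37 °C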
Summary of the method: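 qHTS, SH-SY5Y, 1500 cells/well, 5 h pre-incubation 37 °C; compound 16 h 37 °C; Caspase-Glo 3/7 1 h RT; luminescence. Norm.: DMSO = 0, 10 uM staurosporine = 100%. Hill fit → AC50.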

[15] = Cellular Toxicity (caspase-3) BJ (AID 658); conditions: BJ fibroblasts, luminescence, normalized: DMSO 0%, staurosporine 100%; series mostly up to 91.7 µM;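 note: cells exposed to compound for 16 hours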
Summary of the method: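 qHTS, BJ fibroblasts, 1000 cells/well; 5 hr preincubation, 16 hr compound, 37 °C; Caspase-Glo 3/7 reagent, 1 hr RT; luminescence. DMSO = 0%, 10 uM staurosporine = 100%. Hill-equation AC50.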

[16] = Cellular Toxicity (caspase-3) MRC-5 (AID 659); conditions: MRC-5 cells, luminescence, normalized: DMSO 0%, 10 µM staurosporine 100%; series mostly up to 91.7 µM
Summary of the method: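 MRC-5 fibroblasts, 1500/well; 16 h cpd, 37 °C; Caspase-Glo 3/7, 1 h RT; lumi read. Norm: DMSO = 0%, 10 uM staurosporine = 100%. Hill-fit AC50 from qHTS conc-response.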

[17] = biological target: Mitogen-activated protein kinase 10 (Mus musculus) (UniProt Q61831); experiment: JNK3 AlphaScreen Assay (AID 530; active = well fitted curve in either direction with a large enough effect, not every such curve was filed as active;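 note: kinase came from lysate of stimulated human HepG2 cells; signal reports phosphorylation of biotinylated GST-cJun 1-79 at Ser73 with 10 µM ATP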); conditions: JNK3 lysate, c-Jun phosphorylation; series mostly up to 57.1 µM
Summary of the method: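 Activity was read by AlphaScreen after JNK3-containing HepG2 lysate (cytokine pre-activated) phosphorylated biotinylated GST-cJun with 10 uM ATP at room temperature. Phospho-Ser73 cJun antibody with Protein-A acceptor beads provided detection.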

[18] = Cell Viability - H-4-II-E (AID 543); conditions: H-4-II-E rat hepatoma viability; series mostly up to 92.2 µM; note: nearly all actives have a fitted effect of over 35% in size
Summary of the method: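 CellTiter-Glo luminescence (intracellular ATP) measured after 40 h compound exposure at 37 °C in H-4-II-E rat hepatoma cells seeded at 1500/well. Values are AC50s fitted with the standard Hill equation.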

[19] = Cell Viability - Renal Proximal Tubule (AID 545); conditions: renal proximal tubule cells viability, primary cells of rat origin; series mostly up to 91.7 µM; note: nearly all actives have a fitted effect of over 40% in size
Summary of the method: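 Luminescent ATP signal (CellTiter-Glo) served as the viability read-out after 40 hr compound exposure of freshly isolated rat proximal tubule cells at 37 °C. Concentration-dependent ATP loss was fitted with the Hill equation to give AC50.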

Cc1ccc(C)c(N)c1
Potency [1]: > 92 µM | Potency [2]: > 92 µM | Potency [3]: > 92 µM | Potency [4]: > 92 µM | Potency [5]: > 92 µM | activity change, negative = cytotoxicity [6]: -15.8% | Potency [7]: inactive | Potency [8]: inactive | Potency [9]: inactive | Potency [10]: inactive | Potency [11]: inactive | caspase-3 activation [12]: 0.403% | outcome [13]: inactive | outcome [14]: inactive | outcome [15]: inactive | outcome [16]: inactive

CC(=O)Nc1ccc(N)cc1
Potency [1]: > 92 µM | Potency [2]: > 92 µM | Potency [3]: > 92 µM | Potency [5]: > 92 µM | outcome [17]: inactive | activity change, negative = cytotoxicity [6]: 4.55% | Potency [7]: inactive | Potency [8]: inactive | Potency [18]: inactive | Potency [9]: inactive | Potency [19]: inactive | Potency [10]: inactive | Potency [11]: inactive | caspase-3 activation [12]: 0.0249% | outcome [13]: inactive | outcome [14]: inactive

O=Nc1ccc(NO)cc1
Potency [1]: > 92 µM | Potency [2]: 51.1 µM (active) | Potency [3]: > 92 µM | Potency [4]: > 92 µM | Potency [5]: > 92 µM | activity change, negative = cytotoxicity [6]: 16.3% | Potency [7]: inactive | Potency [8]: inactive | Potency [18]: inactive | viability change, negative = cytotoxic [9]: -93.1% (active) | Potency [10]: inactive | Potency [11]: inactive | Potency [12]: 31.6 µM (active) | outcome [14]: inactive | outcome [15]: inactive

Cc1cc([N+](=O)[O-])ccc1N
Potency [1]: > 92 µM | Potency [2]: > 92 µM | Potency [3]: > 92 µM | Potency [4]: > 92 µM | Potency [5]: > 92 µM | outcome [17]: inactive | activity change, negative = cytotoxicity [6]: -8.91% | Potency [8]: inactive | Potency [18]: inactive | Potency [9]: inactive | Potency [19]: inactive | Potency [10]: inactive | Potency [11]: inactive | caspase-3 activation [12]: -1.03% | outcome [13]: inactive | outcome [14]: inactive | outcome [16]: inactive

O=[N+]([O-])c1ccccc1CCO
Potency [1]: > 92 µM | Potency [2]: > 92 µM | Potency [3]: > 92 µM | Potency [4]: > 92 µM | Potency [5]: > 92 µM | outcome [17]: inactive | activity change, negative = cytotoxicity [6]: -12.5% | Potency [7]: inactive | Potency [8]: inactive | Potency [18]: inactive | Potency [9]: inactive | Potency [10]: inactive | Potency [11]: inactive | caspase-3 activation [12]: 0.961% | outcome [13]: inactive | outcome [15]: inactive | outcome [16]: inactive

Nc1cccc(S(=O)(=O)O)c1
Potency [1]: > 92 µM | Potency [2]: > 92 µM | Potency [3]: > 92 µM | Potency [4]: > 92 µM | outcome [17]: inactive | activity change, negative = cytotoxicity [6]: -6.89% | Potency [8]: inactive | Potency [18]: inactive | Potency [9]: inactive | Potency [11]: inactive | caspase-3 activation [12]: -0.29% | outcome [13]: inactive | outcome [14]: inactive | outcome [15]: inactive

O=Cc1ccc(CO)o1
Potency [1]: > 92 µM | Potency [2]: > 92 µM | Potency [3]: > 92 µM | Potency [4]: > 92 µM | Potency [5]: > 92 µM | outcome [17]: inactive | activity change, negative = cytotoxicity [6]: 1.46% | Potency [7]: inactive | Potency [8]: inactive | Potency [18]: inactive | Potency [9]: inactive | Potency [19]: inactive | Potency [10]: inactive | Potency [11]: inactive | outcome [13]: inactive | outcome [14]: inactive | outcome [15]: inactive | outcome [16]: inactive

COc1ccccc1[N+](=O)[O-]
Potency [1]: > 92 µM | Potency [2]: > 92 µM | Potency [3]: > 92 µM | Potency [5]: > 92 µM | outcome [17]: inactive | activity change, negative = cytotoxicity [6]: -25.3% | Potency [7]: inactive | Potency [8]: inactive | Potency [18]: inactive | Potency [9]: inactive | Potency [19]: inactive | Potency [10]: inactive | Potency [11]: inactive | caspase-3 activation [12]: 10.8% | outcome [14]: inactive | outcome [15]: inactive | outcome [16]: inactive

COC(=O)CC#N
Potency [1]: > 92 µM | Potency [2]: > 92 µM | Potency [3]: > 92 µM | Potency [4]: > 92 µM | Potency [5]: > 92 µM | outcome [17]: inactive | activity change, negative = cytotoxicity [6]: -15.8% | Potency [7]: inactive | Potency [8]: inactive | Potency [9]: inactive | Potency [19]: inactive | Potency [10]: inactive | Potency [11]: inactive | outcome [14]: inactive | outcome [15]: inactive | outcome [16]: inactive

— PubChem BioAssay (NCATS)
